Bioassay records (PubChem)
Shown are actives, neighbours in structure and some others; about 11% of the full set was active somewhere.
Tau fibril FP = inhibitors of human tau fibril formation; K18 P301L tau heparin fibrillization, Alexa594 FP, 6 h; Potency, µM (series often up to 57.7 µM), without a hit: top-dose activity, negative = inhibition, hits mostly inhibitors; actives 0.39% (n = 280,000); AID 1468; further: potency means the concentration at half of the fitted maximal effect; nearly all actives have a fitted effect of over 55% in size
Target sequence (P10636 561-689 P618L limits assumed): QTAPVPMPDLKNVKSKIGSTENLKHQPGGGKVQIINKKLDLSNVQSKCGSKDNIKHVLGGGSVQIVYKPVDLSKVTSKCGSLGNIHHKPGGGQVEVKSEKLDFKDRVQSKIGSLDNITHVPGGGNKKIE
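Quantitative HTS format: compounds meet 15 uM recombinant K18 P301L tau and Alexa 594-tau tracer in 100 mM sodium acetate pH 7; 20 uM heparin triggers fibrillization at 37 C over 6 hr; FP gives the signal.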
G9a block = G9a (human) methyltransferase inhibition; actives 8.8% (n = 350,000); G9a H3K9 monomethylation, AlphaScreen, 2 h; Potency, µM (titrated, usually from 102 µM), for the others: top-dose activity, negative = inhibition, actives largely listed as inhibitors; further: potency means the concentration at half of the fitted maximal effect; nearly all actives have a fitted effect of over 75% in size
Target sequence (Q96KQ7 913-1193 limits assumed): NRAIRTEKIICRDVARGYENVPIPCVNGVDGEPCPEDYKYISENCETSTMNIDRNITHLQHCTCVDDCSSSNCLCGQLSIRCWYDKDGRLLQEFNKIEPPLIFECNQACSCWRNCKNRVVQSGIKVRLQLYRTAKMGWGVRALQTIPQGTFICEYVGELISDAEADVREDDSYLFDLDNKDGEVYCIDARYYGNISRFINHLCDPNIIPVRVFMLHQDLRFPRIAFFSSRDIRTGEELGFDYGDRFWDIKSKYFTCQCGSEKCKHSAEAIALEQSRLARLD
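Methyltransferase reactions run at room temperature for 2 h (20 nM enzyme, 500 nM biotin-H3K9 peptide, 20 uM SAM) after a 15 min compound preincubation; product detected by AlphaScreen beads and anti-H3K9me1 antibody.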
Tau fluor counter = counter-screen for tau fibril formation inhibitors; tau K18 P301L Alexa594 fluorescence, heparin fibrillization; Potency, µM (highest dose often 57.7 µM), for the others: at the highest dose activity change, negative = decrease; actives 0.93% (n = 280,000); further: potency means the concentration at half of the fitted maximal effect; nearly all actives have a fitted effect of over 55% in size
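Human tau K18 P301L (15 uM unlabeled, 0.24 uM Alexa 594-labeled) in 100 mM sodium acetate pH 7 with 20 uM heparin, 6 hr at 37 C. ThT 30 uM added, 1 hr ambient; Alexa 594 FP and total fluorescence read at 555/632 nm.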
Sfp inh = Sfp phosphopantetheinyl transferase inhibition. Biochemical Sfp PPTase activity, qHTS. actives 3.5% (n = 310,000). Q9F4F7. Potency, µM, without a hit: largest response in the series, negative = inhibition, most hits filed as inhibitors;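 further: the enzyme is Sfp with the accession as filed and its product quenches rhodamine fluorescence; potency means the concentration at half of the fitted maximal effect; 0% = enzyme reaction without inhibitor and -100% = no enzyme wells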
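Reaction rates are the 30-min fluorescence difference (ex 525, em 598 nm) in wells containing 15 nM Sfp, 5 uM rhodamine-CoA and 12.5 uM BHQ-2-YbbR at pH 7.6 with 10 mM MgCl2.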
Coupling enz = inhibits coupling enzyme system, counter-screen for aldolase hits. coupling enzyme system counterscreen, AmpLite Red fluorescence. activity change, negative = inhibition, % at 58.2 µM, hits read low. actives 0.67% (n = 290,000). AID 2472; in the data active means activity change below about -30%
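Counterscreen of the coupled detection system alone, without aldolase: glyceraldehyde-3-phosphate coupling enzymes plus AmpLite Red readout. Compounds at 57.5 uM final, 10 min RT preincubation, 20 min RT reaction, fluorescence 525/598 nm.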
Tau fibril ThT = inhibitors of human tau fibril formation, thioflavin T binding; P10636; recombinant tau K18 P301L, heparin-induced fibrillization, ThT fluorescence; Potency, µM (titrated, usually from 57.4 µM), without a hit: at the highest dose activity, negative = inhibition, most hits filed as inhibitors; actives 2.1% (n = 270,000); further: potency means the concentration at half of the fitted maximal effect; nearly all actives have a fitted effect of over 55% in size
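Using a mix of unlabeled (15 uM) and Alexa 594-labeled (0.24 uM) tau K18 P301L, heparin-triggered fibrillization over 6 hr at 37 C was scored by ThT fluorescence.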
Starred values were filed as active, the others as inactive; [ ] = dose if it differs, or a comment. Unless noted, the call rests on the fitted dose curve; in most records, active means well fitted curve in the direction sought with a large enough effect; inconclusive means small, poorly fitted or top-dose-only effect, or another doubt; inactive means no such curve, though single readings can be large; an effect the other way counts as inactive or inconclusive. Unless noted, on the % scale 0 is the no-effect control and ±100 the full control effect.

Screening CN(C)c1cc2c(cc1NS(=O)(=O)c1ccccc1)n(C)c(=O)n2C returned Tau fibril FP -9%, G9a block 35µM*, Tau fluor counter -8%, Sfp inh -14%, Coupling enz -4 and Tau fibril ThT inconclusive.
O=C(Cn1c(-c2cccs2)cc2cc(Cl)ccc21)N1CCCCC1 was read as Tau fibril FP -10%, G9a block -4%[59 µM], Tau fluor counter -21% and Tau fibril ThT -14%.
For C=CCN=Cc1sc2ccc(OCC)cc2c1O the results were Tau fibril FP -7%, G9a block 45µM*, Tau fluor counter -19%, Sfp inh inconclusive, Coupling enz 2 and Tau fibril ThT inconclusive.
Screening O=C(Nc1ccc(F)cc1)Nc1ccccc1NS(=O)(=O)c1cccs1 returned Tau fibril FP -11%, G9a block inconclusive, Tau fluor counter inconclusive, Sfp inh 21%, Coupling enz 4 and Tau fibril ThT -10%.
Oc1ccc(C2Oc3cc(O)cc(O)c3CC2O)cc1 (centres undefined) was read as Tau fibril FP 1%, G9a block -20%[2.33 µM], Tau fluor counter -11%, Sfp inh 2%, Coupling enz -1 and Tau fibril ThT -7%.
For COC(=O)C1=C(C)Nc2nc(SCc3ccccc3)[nH]c(=O)c2C1c1cccs1 (centres undefined) the results were Tau fibril FP -7%, G9a block 14%, Tau fluor counter -7%, Sfp inh 3%, Coupling enz 5 and Tau fibril ThT -4%.
For Cn1cccc1Cc1nnc(SCC(=O)NCc2ccccc2Cl)n1-c1ccc(F)cc1 the results were Tau fibril FP -1%, G9a block 79µM*, Tau fluor counter -8%, Sfp inh 4%, Coupling enz 0 and Tau fibril ThT -13%.
Screening Cc1cccc(NC(=O)C2C3C=CC(O3)C2C(=O)O)c1C (centres undefined) returned G9a block 35µM*, Sfp inh -8% and Coupling enz 1.
`CSC1=C(C#N)C(CC(C)C)C2=C(CCCC2=O)N1` (centres undefined) gave Tau fibril FP 0%, G9a block -3%, Tau fluor counter -2%, Sfp inh 7%, Coupling enz -6 and Tau fibril ThT -1%.
For COc1cc(SC)ccc1C(=O)Nc1ccc2c(c1)CCC2 the results were G9a block 72%, Sfp inh -17% and Coupling enz -12.
Cc1ccc(-c2noc(-c3ccc(N4CCCCC4C)c([N+](=O)[O-])c3)n2)cc1 (centres undefined) was read as Tau fibril FP -1%, G9a block 2%[59 µM], Tau fluor counter -2% and Tau fibril ThT -4%.
For Cc1ccc(S(=O)(=O)/C(C#N)=C/c2c(N3CCN(C)CC3)nc3c(C)cccn3c2=O)cc1 the results were Tau fibril FP 15%, G9a block 45µM*, Tau fluor counter -18%, Sfp inh -9%, Coupling enz -1 and Tau fibril ThT inconclusive.
For COc1ccc(CNC(=O)c2cnc3n(c2=O)CCS3)cc1 the results were Tau fibril FP 5%, G9a block 45µM*, Tau fluor counter -3%, Sfp inh 8%, Coupling enz 0 and Tau fibril ThT -4%.
`COc1ccc(C(=O)NC(C(=O)NCC2(N3CCCCC3)CCCCC2)C(C)C)cc1` (centres undefined) gave G9a block 29%[12.7 µM].
Screening COC(=O)c1ccc(CN2C(=O)NC(Cc3c[nH]c4ccccc34)C2=O)cc1 (centres undefined) returned G9a block 15%, Sfp inh 16% and Coupling enz 1.
`CCOC(=O)c1cnc(-n2nc(C)cc2C)nc1NC` gave Tau fibril FP inconclusive, G9a block 45µM*, Tau fluor counter -4%, Sfp inh inconclusive, Coupling enz 2 and Tau fibril ThT -15%.
`COc1ccc(-c2csc(/C(C#N)=C\c3ccc(O)c([N+](=O)[O-])c3)n2)cc1OC` gave Tau fibril FP -5%, Tau fluor counter 4.5µM*[quencher], Sfp inh -10%, Coupling enz 6 and Tau fibril ThT 1.3µM*.
Screening Cc1ccc(/C=c2/sc3nnc(-c4ccccc4Cl)n3c2=O)o1 returned Tau fibril FP 2%, G9a block 11µM*, Tau fluor counter -20%, Sfp inh 13µM*, Coupling enz -9 and Tau fibril ThT inconclusive.
`O=S(=O)(c1ccccc1)c1nc(-c2ccccc2Cl)oc1N1CCCCCC1` gave Tau fibril FP 1%, G9a block inconclusive, Tau fluor counter -25% and Tau fibril ThT -7%.
Screening O=C(N=C1SCC(=O)N1c1ccccc1Cl)c1ccco1 returned Tau fibril FP 0%, G9a block 50µM*, Tau fluor counter -10%, Sfp inh -4%, Coupling enz -12 and Tau fibril ThT -15%.
For CN(C)c1ccc(Nc2ncnc3ccc(Br)cc23)cc1 the results were G9a block 10µM*, Sfp inh inconclusive and Coupling enz 1.
For COc1ccc(Cl)cc1NC(=O)c1ccc2c(c1)CCCN2S(C)(=O)=O the results were Tau fibril FP -16%, G9a block -1%[59 µM], Tau fluor counter inconclusive and Tau fibril ThT -5%.
`Cc1ccc(S(=O)(=O)c2nc(Nc3ccccc3C#N)sc2Cl)cc1` gave Tau fibril FP inconclusive, G9a block 7.9µM*, Tau fluor counter -7%, Sfp inh -1%, Coupling enz 7 and Tau fibril ThT 16%.
`CC(C)c1ccc(/C=C2\SC(=S)N(CC(=O)NCCCN3CCOCC3)C2=O)cc1` gave G9a block 79µM*, Sfp inh -29% and Coupling enz 0.
Screening CC(=O)N(C1=C(N)C(=O)c2ccccc2C1=O)c1ccccc1 returned G9a block 30%[2.33 µM], Sfp inh 13% and Coupling enz -34*.
CCOc1cccc(NC(=O)Cc2cccs2)c1 was read as Tau fibril FP 11%, G9a block -3%, Tau fluor counter 3%, Sfp inh 15%, Coupling enz -1 and Tau fibril ThT -2%.
Screening CC(C)c1ccc(NC(=O)C2CCCCC2C(=O)O)cc1 (centres undefined) returned Tau fibril FP 4%, G9a block 25%[12.7 µM], Tau fluor counter 7%, Sfp inh 19%, Coupling enz 6 and Tau fibril ThT -5%.
Screening COc1cccc(-c2nc(CCl)cs2)c1 returned Tau fibril FP 3%, G9a block inconclusive, Tau fluor counter -5%, Sfp inh 12%, Coupling enz -1 and Tau fibril ThT inconclusive.
